# Source: PMC11024108
# Columns and labels:
# Test in all cases: cross-link between two proteins; cross-linking mass spectrometry
# [1] = target: Hemoglobin subunit beta-1 (UniProt P02088)
# [2] = target: Histone H2B type 1-H (UniProt Q93079)
# [3] = target: Hyaluronan and proteoglycan link protein 1 (UniProt Q9QUP5)
# [4] = target: Insulin-like growth factor 1 receptor (UniProt Q60751)
# [5] = target: Intersectin-1 (UniProt Q9Z0R4)
# [6] = target: Kinesin heavy chain isoform 5C (UniProt P28738)
# [7] = target: Kinesin light chain 2 (UniProt O88448)
# Chain of Kinesin light chain 2 (O88448 whole entry): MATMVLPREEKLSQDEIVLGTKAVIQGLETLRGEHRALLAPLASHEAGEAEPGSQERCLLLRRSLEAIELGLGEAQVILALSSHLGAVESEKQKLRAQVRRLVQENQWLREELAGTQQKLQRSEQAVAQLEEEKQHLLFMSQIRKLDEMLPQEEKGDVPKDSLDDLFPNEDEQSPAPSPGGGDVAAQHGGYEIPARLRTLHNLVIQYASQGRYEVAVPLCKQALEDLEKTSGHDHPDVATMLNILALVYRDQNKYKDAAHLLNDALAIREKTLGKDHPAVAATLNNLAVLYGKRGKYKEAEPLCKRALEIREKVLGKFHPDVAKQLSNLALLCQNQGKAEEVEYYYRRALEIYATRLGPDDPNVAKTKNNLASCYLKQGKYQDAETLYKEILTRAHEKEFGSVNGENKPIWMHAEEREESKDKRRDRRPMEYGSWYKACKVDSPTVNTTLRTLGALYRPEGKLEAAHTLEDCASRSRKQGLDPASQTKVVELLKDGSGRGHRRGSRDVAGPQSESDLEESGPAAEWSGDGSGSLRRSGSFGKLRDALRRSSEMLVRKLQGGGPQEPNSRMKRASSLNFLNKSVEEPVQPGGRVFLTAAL
# [8] = target: Lanosterol 14-alpha demethylase (UniProt Q16850)
# [9] = target: Lysocardiolipin acyltransferase 1 (UniProt Q6UWP7)
# [10] = target: Limbic system-associated membrane protein (UniProt Q8BLK3)
# [11] = target: Melanoma inhibitory activity protein 2 (UniProt Q91ZV0)
# [12] = target: Microtubule-associated protein 1A (UniProt Q9QYR6)
# [13] = target: Mitochondrial import inner membrane translocase subunit TIM16 (UniProt Q9Y3D7)
# Chain of Mitochondrial import inner membrane translocase subunit TIM16 (Q9Y3D7 whole entry): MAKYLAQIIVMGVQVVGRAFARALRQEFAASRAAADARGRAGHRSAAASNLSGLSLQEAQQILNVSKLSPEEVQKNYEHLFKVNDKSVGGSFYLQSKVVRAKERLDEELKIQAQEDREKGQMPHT
# [14] = target: Mitochondrial import inner membrane translocase subunit Tim9 (UniProt Q9Y5J7)
# [15] = target: Monocarboxylate transporter 1 (UniProt P53985)
# [16] = target: Myosin light chain 6B (UniProt Q8CI43)
# [17] = target: Myosin-14 (UniProt Q6URW6)
# [18] = target: Myosin-9 (UniProt Q8VDD5)
# [19] = target: NADPH:adrenodoxin oxidoreductase, mitochondrial (UniProt P22570)
# [20] = target: Neurofascin (UniProt Q810U3)
# [21] = target: Neuronal pentraxin receptor (UniProt Q99J85)
# Chain of Membrane-associated progesterone receptor component 1, O00264 (O00264 whole entry): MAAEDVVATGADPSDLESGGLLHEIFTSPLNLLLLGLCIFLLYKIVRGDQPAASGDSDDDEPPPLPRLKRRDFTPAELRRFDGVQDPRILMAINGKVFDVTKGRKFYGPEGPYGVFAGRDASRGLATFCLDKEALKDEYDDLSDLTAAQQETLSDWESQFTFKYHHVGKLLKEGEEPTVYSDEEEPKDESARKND
# Chain of Insulin-like growth factor 1 receptor (Q60751 whole entry): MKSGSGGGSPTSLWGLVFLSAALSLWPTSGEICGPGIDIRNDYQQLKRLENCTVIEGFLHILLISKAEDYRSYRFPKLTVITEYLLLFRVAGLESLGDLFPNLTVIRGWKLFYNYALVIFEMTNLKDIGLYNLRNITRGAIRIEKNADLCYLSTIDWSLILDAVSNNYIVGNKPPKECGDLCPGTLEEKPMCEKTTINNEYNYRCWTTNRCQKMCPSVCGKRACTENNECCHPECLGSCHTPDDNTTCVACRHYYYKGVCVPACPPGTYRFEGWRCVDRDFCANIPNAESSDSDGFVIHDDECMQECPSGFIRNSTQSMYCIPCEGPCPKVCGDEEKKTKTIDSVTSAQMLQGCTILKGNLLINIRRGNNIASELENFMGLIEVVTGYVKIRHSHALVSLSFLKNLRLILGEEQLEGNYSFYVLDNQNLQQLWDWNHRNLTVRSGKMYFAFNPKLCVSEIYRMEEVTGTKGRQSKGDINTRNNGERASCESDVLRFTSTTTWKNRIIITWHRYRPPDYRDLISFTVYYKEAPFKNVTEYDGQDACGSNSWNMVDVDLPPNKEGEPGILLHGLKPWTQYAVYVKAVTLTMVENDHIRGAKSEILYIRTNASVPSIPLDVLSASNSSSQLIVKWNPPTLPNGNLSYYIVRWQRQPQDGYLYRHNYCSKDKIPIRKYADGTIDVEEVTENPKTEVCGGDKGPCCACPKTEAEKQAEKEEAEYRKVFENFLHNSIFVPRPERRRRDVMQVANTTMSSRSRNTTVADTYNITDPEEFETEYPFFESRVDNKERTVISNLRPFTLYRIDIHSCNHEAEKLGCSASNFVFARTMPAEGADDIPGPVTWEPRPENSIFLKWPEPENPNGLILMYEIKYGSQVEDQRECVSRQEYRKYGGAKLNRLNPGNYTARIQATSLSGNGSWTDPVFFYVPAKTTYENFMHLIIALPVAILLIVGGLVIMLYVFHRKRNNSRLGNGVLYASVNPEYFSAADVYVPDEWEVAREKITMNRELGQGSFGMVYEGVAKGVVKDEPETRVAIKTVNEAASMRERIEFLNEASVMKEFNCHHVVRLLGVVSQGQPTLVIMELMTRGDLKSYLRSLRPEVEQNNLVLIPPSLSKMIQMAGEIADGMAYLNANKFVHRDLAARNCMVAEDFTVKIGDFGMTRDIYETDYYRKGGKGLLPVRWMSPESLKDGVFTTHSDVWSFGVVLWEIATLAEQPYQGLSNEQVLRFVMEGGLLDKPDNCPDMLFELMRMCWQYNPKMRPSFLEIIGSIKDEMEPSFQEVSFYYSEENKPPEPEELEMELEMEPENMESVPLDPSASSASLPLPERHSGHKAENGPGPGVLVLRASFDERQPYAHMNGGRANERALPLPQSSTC
# Chain of Hemoglobin subunit alpha, P01942 (P01942 whole entry): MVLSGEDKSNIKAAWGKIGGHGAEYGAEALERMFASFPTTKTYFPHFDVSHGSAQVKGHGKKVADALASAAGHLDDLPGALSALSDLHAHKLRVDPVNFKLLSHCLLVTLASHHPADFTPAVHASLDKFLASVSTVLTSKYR
# Chain of Microtubule-associated protein 1B, P14873 (P14873 whole entry): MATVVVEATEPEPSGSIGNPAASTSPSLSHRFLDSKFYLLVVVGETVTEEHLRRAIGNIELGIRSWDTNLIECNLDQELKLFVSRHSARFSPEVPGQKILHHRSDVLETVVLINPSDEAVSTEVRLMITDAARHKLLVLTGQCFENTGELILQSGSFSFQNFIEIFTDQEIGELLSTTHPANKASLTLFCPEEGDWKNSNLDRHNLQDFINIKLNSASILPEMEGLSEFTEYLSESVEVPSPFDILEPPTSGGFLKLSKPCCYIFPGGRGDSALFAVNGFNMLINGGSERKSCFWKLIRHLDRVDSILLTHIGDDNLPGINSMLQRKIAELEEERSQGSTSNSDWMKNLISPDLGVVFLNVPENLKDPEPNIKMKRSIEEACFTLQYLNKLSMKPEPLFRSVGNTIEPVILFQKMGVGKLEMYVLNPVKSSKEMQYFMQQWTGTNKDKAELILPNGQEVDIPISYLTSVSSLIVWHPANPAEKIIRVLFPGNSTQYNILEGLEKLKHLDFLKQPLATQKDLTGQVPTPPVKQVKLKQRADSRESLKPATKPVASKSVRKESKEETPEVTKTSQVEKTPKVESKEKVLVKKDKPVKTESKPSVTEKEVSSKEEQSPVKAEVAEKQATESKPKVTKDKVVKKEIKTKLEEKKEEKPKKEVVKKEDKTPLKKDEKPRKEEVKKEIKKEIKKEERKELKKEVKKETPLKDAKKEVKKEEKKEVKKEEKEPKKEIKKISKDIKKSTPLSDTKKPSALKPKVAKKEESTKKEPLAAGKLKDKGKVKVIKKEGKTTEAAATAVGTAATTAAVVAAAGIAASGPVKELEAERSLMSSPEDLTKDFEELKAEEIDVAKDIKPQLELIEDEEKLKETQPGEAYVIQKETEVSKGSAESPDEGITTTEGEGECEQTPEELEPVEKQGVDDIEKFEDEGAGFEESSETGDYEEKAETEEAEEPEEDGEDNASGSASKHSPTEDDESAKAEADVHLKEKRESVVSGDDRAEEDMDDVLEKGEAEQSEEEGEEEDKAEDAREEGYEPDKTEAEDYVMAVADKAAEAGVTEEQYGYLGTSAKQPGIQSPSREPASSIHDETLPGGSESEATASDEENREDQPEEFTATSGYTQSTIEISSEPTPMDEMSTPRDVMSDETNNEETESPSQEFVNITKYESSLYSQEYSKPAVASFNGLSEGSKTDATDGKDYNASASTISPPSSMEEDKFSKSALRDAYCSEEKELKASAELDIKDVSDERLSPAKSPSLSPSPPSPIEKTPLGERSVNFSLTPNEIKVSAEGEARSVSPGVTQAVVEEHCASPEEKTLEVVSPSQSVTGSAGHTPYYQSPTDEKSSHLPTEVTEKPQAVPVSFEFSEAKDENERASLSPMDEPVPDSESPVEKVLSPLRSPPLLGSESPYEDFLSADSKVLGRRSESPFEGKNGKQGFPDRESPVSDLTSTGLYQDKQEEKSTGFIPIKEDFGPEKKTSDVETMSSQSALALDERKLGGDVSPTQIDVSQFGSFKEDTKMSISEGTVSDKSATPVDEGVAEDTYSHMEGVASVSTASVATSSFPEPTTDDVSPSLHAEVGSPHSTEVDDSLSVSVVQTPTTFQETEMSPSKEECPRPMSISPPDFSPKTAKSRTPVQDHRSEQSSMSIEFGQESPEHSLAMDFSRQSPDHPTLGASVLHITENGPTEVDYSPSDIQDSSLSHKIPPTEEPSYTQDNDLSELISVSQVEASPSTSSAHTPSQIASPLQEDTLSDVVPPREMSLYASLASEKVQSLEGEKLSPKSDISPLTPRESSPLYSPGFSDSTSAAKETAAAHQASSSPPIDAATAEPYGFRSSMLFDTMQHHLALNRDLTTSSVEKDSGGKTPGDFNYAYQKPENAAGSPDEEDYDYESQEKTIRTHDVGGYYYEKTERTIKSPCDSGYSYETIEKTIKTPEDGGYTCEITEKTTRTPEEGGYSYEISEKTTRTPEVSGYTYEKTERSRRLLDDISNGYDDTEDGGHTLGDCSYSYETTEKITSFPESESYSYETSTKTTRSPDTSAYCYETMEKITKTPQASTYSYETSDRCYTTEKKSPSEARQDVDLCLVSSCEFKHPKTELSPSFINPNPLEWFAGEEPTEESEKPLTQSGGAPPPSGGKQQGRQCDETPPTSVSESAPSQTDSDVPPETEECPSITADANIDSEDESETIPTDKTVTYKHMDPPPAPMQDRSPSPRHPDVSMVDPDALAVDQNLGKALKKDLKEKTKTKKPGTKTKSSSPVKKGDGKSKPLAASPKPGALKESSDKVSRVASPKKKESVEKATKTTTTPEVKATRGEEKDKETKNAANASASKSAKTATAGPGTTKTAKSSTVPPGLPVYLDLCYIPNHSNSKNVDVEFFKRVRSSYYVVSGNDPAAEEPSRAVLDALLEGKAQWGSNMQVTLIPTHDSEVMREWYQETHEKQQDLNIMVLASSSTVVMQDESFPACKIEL
# Chain of Hemoglobin subunit beta-1 (P02088 whole entry): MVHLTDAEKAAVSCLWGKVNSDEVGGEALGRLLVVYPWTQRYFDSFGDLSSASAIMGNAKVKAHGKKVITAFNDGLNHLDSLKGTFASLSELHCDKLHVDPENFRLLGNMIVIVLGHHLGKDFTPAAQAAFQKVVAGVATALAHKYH
substance,measurement,setting,value
"Hemoglobin subunit alpha, P01942",listed as a hit,[1],yes
"Programmed cell death protein 4, Q53EL6",listed as a hit,[2],yes
"Neurocan core protein, P55066",listed as a hit,[3],yes
"Insulin receptor, P15208",listed as a hit,[4],yes
"Epidermal growth factor receptor substrate 15-like 1, Q60902",listed as a hit,[5],yes
"Kinesin light chain 1, O88447",listed as a hit,[6],yes
same,listed as a hit,[7],yes
"Membrane-associated progesterone receptor component 1, O00264",listed as a hit,[8],yes
same,listed as a hit,[9],yes
"Rho-associated protein kinase 2, P70336",listed as a hit,[10],yes
"Transport and Golgi organization protein 1 homolog, Q8BI84",listed as a hit,[11],yes
"Microtubule-associated protein 1B, P14873",listed as a hit,[12],yes
"Mitochondrial import inner membrane translocase subunit TIM14, Q96DA6",listed as a hit,[13],yes
"Mitochondrial import inner membrane translocase subunit Tim22, Q9Y584",listed as a hit,[14],yes
"Basigin, P35613",listed as a hit,[15],yes
"Myosin-10, Q61879",listed as a hit,[16],yes
same,listed as a hit,[17],yes
same,listed as a hit,[18],yes
"Dihydrolipoyl dehydrogenase, mitochondrial, P09622",listed as a hit,[19],yes
"Contactin-associated protein 1, O54991",listed as a hit,[20],yes
"Neuronal pentraxin-1, Q62443",listed as a hit,[21],yes
